biological target: T1, GST-Nv-NF-kB (Cys allele) (Nematostella vectensis, UniProt E5G601 2-411); experiment: protein-binding microarray (PBM); PBM: ~300 nM protein, 6 mM HEPES pH 7.8, 80 mM KCl, 0.5 mM EDTA, 0.5 mM EGTA, 6% glycerol, 35 ng/ul poly-dIdC, 1% milk, 1 h, room temperature; Ap Aiptasia and Nv Nematostella (sea anemones) / Co Capsaspora / Aq Amphimedon (sponge) / Dm Drosophila / Hu human; RHD is the Rel homology domain; high values mean tight binding; details: dsDNA, one strand shown
T1 sequence: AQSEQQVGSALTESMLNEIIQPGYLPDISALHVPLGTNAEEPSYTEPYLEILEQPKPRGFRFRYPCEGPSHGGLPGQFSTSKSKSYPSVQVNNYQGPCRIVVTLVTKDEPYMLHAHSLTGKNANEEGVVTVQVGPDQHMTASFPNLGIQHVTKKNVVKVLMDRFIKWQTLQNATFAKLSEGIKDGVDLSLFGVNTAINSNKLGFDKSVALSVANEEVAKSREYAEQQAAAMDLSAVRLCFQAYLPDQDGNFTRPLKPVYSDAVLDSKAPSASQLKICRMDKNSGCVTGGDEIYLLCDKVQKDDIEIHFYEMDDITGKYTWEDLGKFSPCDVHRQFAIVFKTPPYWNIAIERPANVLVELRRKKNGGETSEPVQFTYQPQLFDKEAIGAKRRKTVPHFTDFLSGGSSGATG

Q: How did the binding signal turn out when “CCGATTAACATCAAAATTCCACCTGATGTTAATCGGGTCTTGATTCGCTTGACGCTGCTG” was run?
A: 2.45 z-score

Q: Which binding signal does the source give for “CCGATTAACATCACCCCCCCCCGTGATGTTAATCGGGTCTTGATTCGCTTGACGCTGCTG” here?
A: 5.51 z-score

Q: For “CCGATTAACATCAGCCCCCCCCATGATGTTAATCGGGTCTTGATTCGCTTGACGCTGCTG”, which binding signal is on record?
A: 2.9 z-score

Q: Which binding signal does the source give for “CCGATTAACATCAGGGAACTCCATGATGTTAATCGGGTCTTGATTCGCTTGACGCTGCTG” here?
A: 2.2 z-score

Q: With “CCGATTAACATCAGGGTTTTCCATGATGTTAATCGGGTCTTGATTCGCTTGACGCTGCTG” as the sequence, how does the binding signal read?
A: 2.18 z-score

Q: How did the binding signal turn out when “CCGATTAACATCAGGGGCGGGAATGATGTTAATCGGGTCTTGATTCGCTTGACGCTGCTG” was run?
A: 3.85 z-score

Q: With “CCGATTAACATCAGGGGTTCCACTGATGTTAATCGGGTCTTGATTCGCTTGACGCTGCTG” as the sequence, how does the binding signal read?
A: 2.46 z-score

Q: How did the binding signal turn out when “CCGATTAACATCAGGGAAGCCCATGATGTTAATCGGGTCTTGATTCGCTTGACGCTGCTG” was run?
A: 1.19 z-score

Q: For “CCGATTAACATCAGGGACCTCCCTGATGTTAATCGGGTCTTGATTCGCTTGACGCTGCTG”, which binding signal is on record?
A: 4.78 z-score

Q: For “CCGATTAACATCACATGTTCCCCTGATGTTAATCGGGTCTTGATTCGCTTGACGCTGCTG”, which binding signal is on record?
A: 5.26 z-score

Q: With “CCGATTAACATCAAGCAACCCCCTGATGTTAATCGGGTCTTGATTCGCTTGACGCTGCTG” as the sequence, how does the binding signal read?
A: 3.34 z-score

Q: For “CCGATTAACATCAAAAATTTACCTGATGTTAATCGGGTCTTGATTCGCTTGACGCTGCTG”, which binding signal is on record?
A: 3.04 z-score

Q: For “CCGATTAACATCAACAAAGTCCCTGATGTTAATCGGGTCTTGATTCGCTTGACGCTGCTG”, which binding signal is on record?
A: 5.37 z-score

Q: With “CCGATTAACATCAGGGGAAGGACTGATGTTAATCGGGTCTTGATTCGCTTGACGCTGCTG” as the sequence, how does the binding signal read?
A: 4.53 z-score

Q: With “CCGATTAACATCACGGGAATCCCTGATGTTAATCGGGTCTTGATTCGCTTGACGCTGCTG” as the sequence, how does the binding signal read?
A: 5.96 z-score

Q: How did the binding signal turn out when “CCGATTAACATCAGGAAAAACCCTGATGTTAATCGGGTCTTGATTCGCTTGACGCTGCTG” was run?
A: 5.86 z-score

Q: For “CCGATTAACATCAGAACATTCCCTGATGTTAATCGGGTCTTGATTCGCTTGACGCTGCTG”, which binding signal is on record?
A: 4.14 z-score

Q: For “CCGATTAACATCAGGAAAACACCTGATGTTAATCGGGTCTTGATTCGCTTGACGCTGCTG”, which binding signal is on record?
A: 3.6 z-score

Q: For “CCGATTAACATCAGGGCAAACCCTGATGTTAATCGGGTCTTGATTCGCTTGACGCTGCTG”, which binding signal is on record?
A: 1.88 z-score

Q: With “CCGATTAACATCAGGGGGATAGATGATGTTAATCGGGTCTTGATTCGCTTGACGCTGCTG” as the sequence, how does the binding signal read?
A: 3.25 z-score

Q: Which binding signal does the source give for “CCGATTAACATCACGGAAGTCCCTGATGTTAATCGGGTCTTGATTCGCTTGACGCTGCTG” here?
A: 5.39 z-score

Q: Which binding signal does the source give for “CCGATTAACATCAGGGAACGCCCTGATGTTAATCGGGTCTTGATTCGCTTGACGCTGCTG” here?
A: 2.74 z-score

Q: Which binding signal does the source give for “CCGATTAACATCAGGTACTTCCATGATGTTAATCGGGTCTTGATTCGCTTGACGCTGCTG” here?
A: 2.6 z-score

Q: With “CCGATTAACATCAGGTAATCACCTGATGTTAATCGGGTCTTGATTCGCTTGACGCTGCTG” as the sequence, how does the binding signal read?
A: 2.2 z-score

Q: Which binding signal does the source give for “CCGATTAACATCAGGTAATTCCATGATGTTAATCGGGTCTTGATTCGCTTGACGCTGCTG” here?
A: 1.89 z-score

Q: How did the binding signal turn out when “CCGATTAACATCAGGGATTCTCATGATGTTAATCGGGTCTTGATTCGCTTGACGCTGCTG” was run?
A: 1.8 z-score

Q: “CCGATTAACATCAGGGAATTATATGATGTTAATCGGGTCTTGATTCGCTTGACGCTGCTG” was tested. Which binding signal did it give?
A: 6.68 z-score

Q: With “CCGATTAACATCACGAAAATCCCTGATGTTAATCGGGTCTTGATTCGCTTGACGCTGCTG” as the sequence, how does the binding signal read?
A: 4.39 z-score

Q: Which binding signal does the source give for “CCGATTAACATCAAAAAAAGTCCTGATGTTAATCGGGTCTTGATTCGCTTGACGCTGCTG” here?
A: 1.72 z-score

Q: “CCGATTAACATCAACCACCCCCTTGATGTTAATCGGGTCTTGATTCGCTTGACGCTGCTG” was tested. Which binding signal did it give?
A: 3.02 z-score

Q: Which binding signal does the source give for “CCGATTAACATCAGGAATCCCTATGATGTTAATCGGGTCTTGATTCGCTTGACGCTGCTG” here?
A: 2.15 z-score

Q: “CCGATTAACATCAATACACCCCCTGATGTTAATCGGGTCTTGATTCGCTTGACGCTGCTG” was tested. Which binding signal did it give?
A: 2.95 z-score

Q: Which binding signal does the source give for “CCGATTAACATCAGGGACTTACCTGATGTTAATCGGGTCTTGATTCGCTTGACGCTGCTG” here?
A: 7 z-score

Q: For “CCGATTAACATCAGGGCCCCCCCTGATGTTAATCGGGTCTTGATTCGCTTGACGCTGCTG”, which binding signal is on record?
A: 4.21 z-score

Q: For “CCGATTAACATCAGAGTCCCCCCTGATGTTAATCGGGTCTTGATTCGCTTGACGCTGCTG”, which binding signal is on record?
A: 5.02 z-score

Q: “CCGATTAACATCAGGAAATGCCCTGATGTTAATCGGGTCTTGATTCGCTTGACGCTGCTG” was tested. Which binding signal did it give?
A: 3.05 z-score

Q: For “CCGATTAACATCAGGAATAACCCTGATGTTAATCGGGTCTTGATTCGCTTGACGCTGCTG”, which binding signal is on record?
A: 2.62 z-score

Q: For “CCGATTAACATCAGGGACTCACCTGATGTTAATCGGGTCTTGATTCGCTTGACGCTGCTG”, which binding signal is on record?
A: 3.19 z-score

Q: “CCGATTAACATCACGGACTTCCCTGATGTTAATCGGGTCTTGATTCGCTTGACGCTGCTG” was tested. Which binding signal did it give?
A: 2.62 z-score

biological target: T2, GST-Co-NF-kB (Capsaspora owczarzaki, UniProt F1ARL5 200-546); experiment: as above; details: dsDNA, one strand shown
T2 sequence: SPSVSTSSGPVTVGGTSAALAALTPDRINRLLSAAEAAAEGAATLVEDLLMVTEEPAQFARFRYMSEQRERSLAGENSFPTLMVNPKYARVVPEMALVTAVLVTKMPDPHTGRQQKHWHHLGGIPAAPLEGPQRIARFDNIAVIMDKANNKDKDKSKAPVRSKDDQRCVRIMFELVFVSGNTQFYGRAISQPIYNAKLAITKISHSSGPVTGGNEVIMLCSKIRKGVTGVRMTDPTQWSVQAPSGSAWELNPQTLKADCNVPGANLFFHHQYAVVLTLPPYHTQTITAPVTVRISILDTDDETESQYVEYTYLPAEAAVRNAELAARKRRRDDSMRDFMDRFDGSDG

Q: “CCGATTAACATCACCCCCCCCCGTGATGTTAATCGGGTCTTGATTCGCTTGACGCTGCTG” was tested. Which binding signal did it give?
A: 7.6 z-score

Q: Which binding signal does the source give for “CCGATTAACATCAGCCCCCCCCATGATGTTAATCGGGTCTTGATTCGCTTGACGCTGCTG” here?
A: 5.27 z-score

Q: For “CCGATTAACATCAGGGAACTCCATGATGTTAATCGGGTCTTGATTCGCTTGACGCTGCTG”, which binding signal is on record?
A: 1.5 z-score

Q: How did the binding signal turn out when “CCGATTAACATCAGGGGCGGGAATGATGTTAATCGGGTCTTGATTCGCTTGACGCTGCTG” was run?
A: 3.85 z-score

Q: For “CCGATTAACATCACATGTTCCCCTGATGTTAATCGGGTCTTGATTCGCTTGACGCTGCTG”, which binding signal is on record?
A: 6.79 z-score

Q: “CCGATTAACATCAAGCAACCCCCTGATGTTAATCGGGTCTTGATTCGCTTGACGCTGCTG” was tested. Which binding signal did it give?
A: 2.21 z-score

Q: “CCGATTAACATCAGGGGAAGGACTGATGTTAATCGGGTCTTGATTCGCTTGACGCTGCTG” was tested. Which binding signal did it give?
A: 4.12 z-score

Q: Which binding signal does the source give for “CCGATTAACATCACGGGAATCCCTGATGTTAATCGGGTCTTGATTCGCTTGACGCTGCTG” here?
A: 3.81 z-score

Q: “CCGATTAACATCAGAACATTCCCTGATGTTAATCGGGTCTTGATTCGCTTGACGCTGCTG” was tested. Which binding signal did it give?
A: 2.6 z-score

Q: Which binding signal does the source give for “CCGATTAACATCAGGGGGATAGATGATGTTAATCGGGTCTTGATTCGCTTGACGCTGCTG” here?
A: 5.41 z-score

Q: “CCGATTAACATCAGGGAACGCCCTGATGTTAATCGGGTCTTGATTCGCTTGACGCTGCTG” was tested. Which binding signal did it give?
A: 1.21 z-score

Q: “CCGATTAACATCAGGGAATTATATGATGTTAATCGGGTCTTGATTCGCTTGACGCTGCTG” was tested. Which binding signal did it give?
A: 4.16 z-score

Q: “CCGATTAACATCACGAAAATCCCTGATGTTAATCGGGTCTTGATTCGCTTGACGCTGCTG” was tested. Which binding signal did it give?
A: 1.55 z-score

Q: With “CCGATTAACATCAACCACCCCCTTGATGTTAATCGGGTCTTGATTCGCTTGACGCTGCTG” as the sequence, how does the binding signal read?
A: 2.25 z-score

Q: “CCGATTAACATCAATACACCCCCTGATGTTAATCGGGTCTTGATTCGCTTGACGCTGCTG” was tested. Which binding signal did it give?
A: 4.19 z-score

Q: With “CCGATTAACATCAGGGCCCCCCCTGATGTTAATCGGGTCTTGATTCGCTTGACGCTGCTG” as the sequence, how does the binding signal read?
A: 2.89 z-score

Q: For “CCGATTAACATCAGAGTCCCCCCTGATGTTAATCGGGTCTTGATTCGCTTGACGCTGCTG”, which binding signal is on record?
A: 7.33 z-score
